Growth data for 40 molecules are collected here from PubChem BioAssay (NCI).

Values joined by “and” are separate entries in the source; they are usually repeats but may differ in a detail not shown here. Equal values may be shown once. Compounds without any hit were thinned out: in the full panel of roughly 83,000, 20% have a hit.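 Step 1: grow cells in 96-well plates. Step 2: add test compound at a single concentration. Step 3: incubate 48 h. Step 4: record percent growth.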 Active and inactive are the calls of the source.

The test system of the test is SK-MEL-28 melanoma. In words: NCI-60 one-dose screen, 48 h (100 = growth as untreated, 0 = no growth, -100 = all killed). The conditions noted are these: 10 µM. How it is done: Growth inhibition of the SK-MEL-28 human tumor cell line is measured as a screen for anti-cancer activity. Cells are grown in 96 well plates and exposed to the test compound for 48 hours. Compounds are tested at a single concentration, which is 10^-5 M for most compounds. The reported endpoint is percent growth (GI% or GIPRCNT), where numbers from 0 - 100% represent growth inhibition, and numbers from -100% - 0 represent cell death. For example, a value of 40 represents 60% growth inhibition. A value of 0 means no net growth occurred over the course of the experiment. A value of -40 indicates 40% of cells at the beginning of the experiment died by the end of the experiment. A value of -100 means all cells are dead at the end of the experiment.
NCI-60 Human Tumor Cell Lines Screen was performed using the standard one-dose NCI protocol, which is described in more detail at https://dtp.cancer.gov/discovery_development/nci-60/default.htm.
Compounds with GIPRCNT values below 10 were considered active. Activity score was based on GIPRCNT using the following formula: […]
Score is 0 for GIPRCNT values of 100 or above, 50 for GIPRCNT values of 0, and 100 for GIPRCNT values of -100.
On to `COc1cc([C@@H]2c3cc4c(c(O)c3C[C@H]3COC(=O)[C@@H]32)OCO4)cc(OC)c1OC`, for which the growth was 54.3% (inactive).
The result for `COc1cc(/C=C/[N+](=O)[O-])cc(Br)c1OC` reads -19.8% (active); that for `C/C(=C\c1ccc(Cl)c(Cl)c1)[N+](=O)[O-]`, -24.5% (active) and 103% (inactive); that for `COc1cc(/C=C\[N+](=O)[O-])ccc1O`, 55.8% (inactive) and 97.3% (inactive).
Regarding `COc1cc(/C=C/[N+](=O)[O-])cc(OC)c1OC`, the growth was -7.3% (active).
As to `CC(Cc1ccc2c(c1)OCO2)NN` (stereo not given), the growth is 105% (inactive).
For `CC/C(=C/c1ccc(OC)cc1OC)[N+](=O)[O-]`, the growth is 2.66% (active).
In the case of `Cc1cc(C(C)(C)c2ccc(O)c(C)c2)ccc1O`, the growth is 100% (inactive).
To `COC12c3c(C)cc(O)c4c(=O)occ(c34)C(=O)C1C13COC(=O)c4c(O)cc(C)c(c41)C(=O)C2C3OC(C)=O` (stereo not given) belongs 91.6% (inactive); to `C[C@@H]1C[C@@H]([C@H](O)CC2CC(=O)NC(=O)C2)C(=O)[C@@H](C)C1`, -13.1% (active); to `CC/C(=C/c1ccc(OC)cc1)[N+](=O)[O-]`, -52.4% (active).
To `Cn1c(O)c(N=O)c(=O)n(C)c1=O` belongs 113% (inactive) and 107% (inactive); to `COc1cc2c(cc1OC)C13CCN4CC5=CCOC6CC(=O)N2C1C6C5CC43` (stereo not given), 114% (inactive) and 105% (inactive).
The result for `O=[P+](O)c1ccccc1` reads 104% (inactive).
In the case of `O=C1CCC(=O)N1SC(Cl)(Cl)Cl`, the growth was 107% (inactive).
`CCCCCCCC[N+]12CN3CN(CN(C3)C1)C2`: the growth is 98.8% (inactive).
As to `[Cl][Sn]([c]1ccccc1)([c]1ccccc1)[c]1ccccc1`, the growth was -85% (active).
As to `[Cl][Hg][c]1ccc(Cl)s1`, the growth is -85.4% (active).
Turning to `O=C(CCl)Nc1ccc(Cl)cc1`, the growth is 69.5% (inactive).
The result for `COc1ccc(/C=C\[N+](=O)[O-])cc1OC` reads 50.4% (inactive); that for `C[C@]12CC[C@H]3[C@@H](CCC4=CC(=O)CC[C@@H]43)[C@@H]1CC[C@@H]2OC(=O)N(CCCl)N=O`, 90.2% (inactive).
With `Oc1ccccc1-c1ccccc1`, the growth was 112% (inactive) and 102% (inactive).
With `CS(=N)(=O)CCC(N)C(=O)O` (stereo not given), the growth is 128% (inactive).
The result for `Oc1c(I)cc(I)cc1I` reads 101% (inactive); that for `Cc1cc(C)c(C[N+](C)(C)C)c(C)c1C`, -9.07% (active).
As for `C=NCC#N`, the growth was 123% (inactive) and 108% (inactive).
The result for `ClCc1ccc2ccccc2n1` reads 110% (inactive); that for `Oc1c(Cl)cc(Cl)c2ccccc12.[Cu+2]`, 116% (inactive).
In the case of `CC(C)c1cc([N+](=O)[O-])cc([N+](=O)[O-])c1O`, the growth is 102% (inactive).
The result for `O=C(CBr)Nc1ccccc1` reads 113% (inactive).
As to `O=C(CBr)Nc1ccc(Cl)cc1`, the growth was 102% (inactive).
To `COc1cc(/C=C(/C)[N+](=O)[O-])ccc1O` belongs 33.1% (inactive) and -9.24% (active); to `COS(=O)(=O)c1ccccc1`, 113% (inactive).
Regarding `C[CH2][Hg][S]c1ccccc1C(=O)O`, the growth is -87.5% (active).
The result for `CC(=O)[O][Hg][c]1c(C)c(C)cc(C)c1C` reads -37.9% (active); that for `COc1ccccc1/C=C/[N+](=O)[O-]`, 79.4% (inactive); that for `NC(Cc1ccccc1)c1ccccc1` (stereo not given), 101% (inactive) and 110% (inactive).
The result for `[Cl][Hg][c]1ccc2ccccc2c1` reads -89% (active); that for `O=[N+]([O-])c1ccc(N2CCOCC2)c2c1no[n+]2[O-]`, 49.3% (inactive); that for `O=[N+]([O-])c1ccc(Br)c([N+](=O)[O-])c1`, 101% (inactive).
